Screening results deposited in PubChem by National Center for Advancing Translational Sciences (NCATS).
Pf Dd2 inh – inhibitors of Plasmodium falciparum Dd2 growth. P. falciparum Dd2 growth, SYBR Green, 72 h. Potency, µM (series often up to 28.9 µM), for inactives: top-dose activity, negative = inhibition, hits mostly inhibitors. 4.3% of 120,000 active. AID 1347417; active = well fitted inhibition curve with a large enough effect;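 also: plate controls were DMSO vehicle for no effect and reference drug for full effect; nearly all actives have a fitted effect of over 65% in size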
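Infected erythrocytes (Dd2, 0.3% parasitemia, 2.5% hematocrit final) are added to compound in RPMI-1640/Albumax II medium, grown 72 h at 37C in low oxygen, then lysed with saponin/Triton-X containing SYBR Green and read by fluorescence.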
* = called active by the depositor; i = inactive; [ ] = dose if it differs, or a comment. This excerpt belongs to a sample that is enriched for hits. Potency is read from the fitted curve at half-maximal effect.

SMILES	Pf Dd2 inh
COc1cc(NC(=O)NC[C@H]2O[C@@H](CO)[C@@H](O)[C@H]2N2CCN(c3ccccc3)CC2)cc(OC)c1	i
CC(C)NC(=O)c1cc(-c2ccc(S(C)(=O)=O)cc2)c2cnn(C)c2n1	3.2µM*
O=C(NCc1cccs1)c1nc(-c2cccnc2)c2cnccn12	11µM*
CN(CCO)CC1(O)CCCN(Cc2cccc(F)c2F)C1=O (stereo not drawn)	i
COc1ccc(C(=O)NCCC2CCN(C(=O)Nc3ccc(F)cc3)CC2)cc1OC	i
CCOC(=O)C1(Cc2ccccc2C(F)(F)F)CCN(Cc2ccccn2)CC1	6.3µM*
O=C(O)c1ccccc1CN1CC(COc2ccccc2)C2(C1)CN(c1ccccc1)C2 (stereo not drawn)	i
COc1ccc(OC)c2nc(-c3cccc(Cl)c3)c(CN3CCC(O)CC3)cc12	i
COc1ccc(CNC(=O)N2CC(N(C3CCOCC3)S(C)(=O)=O)C2)cc1	-23%
Cn1ncc(N2CCC(CNC(=O)c3ccccc3-n3cncn3)C2)cc1=O (stereo not drawn)	4%
O=c1[nH]c(N2CCOCC2)nc2c1CCN(Cc1ccc(C(F)(F)F)cc1)CC2	1.3µM*
O=C(CN1C(=O)C(c2ccccc2)=NC12CCCC2)NCc1ccc(F)cc1	i
COC[C@]1(O)CCN(C(=O)C2(c3ccc(OC)cc3)CC2)CC1(C)C	-1%
COc1ccc(Br)c2c1-c1nc(NC(=O)c3ccccc3SC)sc1C2	-5%
Cc1oc2ccc(O)c(CN(C)Cc3ccccc3)c2c1C(=O)Nc1cccc(Cl)c1C	3.2µM*
O=C(NCC(c1ccc2c(c1)OCO2)N1CCOCC1)C(=O)Nc1cccc(Cl)c1 (stereo not drawn)	-10%
Cc1ncsc1CN1C(=O)CO[C@H](c2ccc(NC(=O)c3ccc(F)cc3)cc2)[C@H]1CO	-17%
Cc1ccc2nc(-c3cccc(Cl)c3)c(Nc3ccc4c(c3)OCO4)n2c1	-7%
CCS(=O)(=O)Nc1ccc(C2(C(=O)NC3CCCC3)CCC2)cc1	0%
COCC1CN(C2CCC2)CC12CCN(C(=O)c1cn(C)cn1)CC2 (stereo not drawn)	14%
CN(Cc1ncc[nH]1)c1ccc(-c2nc(CCCc3ccccc3)no2)cn1	4.5µM*
COc1cccc(CC(=O)Nc2ccc3c(c2)CN(Cc2ccccc2OC)C(=O)C(C)O3)c1 (stereo not drawn)	i
CCC1(CO)CCCN(C(=O)CCc2ccc3c(c2)OCO3)C1 (stereo not drawn)	-12%
CCC(O)c1nc2ccccc2n1Cc1cc(C)ccc1C (stereo not drawn)	11µM*
COC(=O)C1=CN(CC(=O)Nc2cc(Cl)ccc2C)S(=O)(=O)N=C1C	76%
SMILES	Pf Dd2 inh
O=C(NC1CC1)c1ccnc2[nH]ccc12	19%[44.1 µM]
CCOc1ccccc1NC(=O)CSc1c2c(nc3ccc(Cl)cc13)CCCC2	i
O=C(CC1N=C2c3ccccc3N=C(SCc3cccc(F)c3)N2C1=O)NCc1cccs1 (stereo not drawn)	i
CC(C)c1ccc(C2c3c(-c4ccccc4O)n[nH]c3C(=O)N2Cc2ccncc2)cc1 (stereo not drawn)	13µM*
CN(C)CC(=O)Nc1ccc(C(=O)N2CCCC3(CCNC3)C2)cc1 (stereo not drawn)	-9%
C[S+](=O)([O-])N1CCN(c2cccc(C=O)c2)C(=O)C1	3%[44.1 µM]
Cc1cnc(C2CC2)n1CCNC(=O)C1CCN1C1CCCCC1 (stereo not drawn)	-1%
CC(=O)NC[C@H]1O[C@H](Cc2cc(CN3CCN(c4ccccc4)CC3)on2)CC[C@@H]1O	20%[44.1 µM]
CO[C@H]1COCCN(C(=O)c2cc(C)oc2C(F)(F)F)C1	12%[44.1 µM]
Cc1cc(C)c(NC(=O)Cn2cccc2-c2nc(-c3ccc(F)cc3)no2)c(C)c1	95%
COc1cccc(CCC(=O)N2CCC(N3CC4CC(C3)[C@H]3CCCC(=O)N3C4)CC2)c1 (stereo partly drawn)	-11%
N#C/C(=C\c1ccc(-c2cccc(Cl)c2)o1)C(=O)Nc1cccc(C(F)(F)F)c1	17%
Cc1cc(Cl)ccc1-c1ccccc1CN	8.9µM*
COc1ccc(C)cc1NC(=O)Cn1nc2n(c1=O)CCCCC2	9%
O=C(NCC1CCOCC1)Nc1ccccc1C(F)(F)F	39%
Cc1ccc(C(=O)N2CCC3(CC2)N=C(c2ccc(Cl)cc2)NO3)cc1F	-12%
CCN1c2cc(C(N)=O)ccc2C(=O)N2CCCCCC21 (stereo not drawn)	i
C[C@]1(CO)[C@H]2Cc3sc(NC(=O)COc4ccccc4)nc3[C@@H](CC(=O)O)[C@]2(C)CC[C@H]1O	-1%
CCc1cc(=O)n(CC(=O)Nc2ccc(N(C)C)cc2)c(-c2ccccc2)n1	i
CCOc1ccccc1NC(=O)Cn1nc2n(c1=O)CCCC2	i
Cc1cnc(C2CC2)n1C1CCN(C(=O)C2CC2)CC1	-12%
O=C(Nc1ccc2nnc(-c3ccc(C(=O)N4CCSCC4)cc3)n2c1)C1CCC1	2.2µM*
Cc1nnc([C@H]2CCN(Cc3cc4ccccc4o3)C2)o1	i
Cc1ccc(S(=O)(=O)Nc2nc3n(n2)C(c2ccc(F)cc2)C=C(c2ccccc2)N3)cc1 (stereo not drawn)	-30%
Cn1cc(S(=O)(=O)N2CCCCC2)cc1C(=O)NCc1ccc(Cl)cc1	11µM*
SMILES	Pf Dd2 inh
Cc1ncsc1C1N(C2CCNCC2)C(=O)C12CCCC2 (stereo not drawn)	i
Cc1ccccc1Nc1c(-c2c[nH]c3ccccc23)nc2cccc(C)n12	20%
CC1(c2ccccc2)N(Cc2ccccc2)C(=O)OC12CCN(Cc1cccnc1N)CC2 (stereo not drawn)	-22%
O=C1Nc2ccccc2CNC12CCN(Cc1c[nH]c3ccccc13)CC2	-25%
Cc1cc(C(=O)N[C@H](c2ccccn2)C2CC(O)C2)c2c(C)noc2n1 (stereo partly drawn)	-4%
Cn1cc([C@@H](NC(=O)c2cccc3c2NCCC3)C2CC(O)C2)cn1 (stereo partly drawn)	2%
COCCOCc1nc(C2CCN(C(=O)NCc3ccc(C)cc3)CC2)no1	-25%
CN1C(=O)c2[nH]nc(-c3ccc(F)cc3)c2C1c1cccc(O)c1 (stereo not drawn)	-5%
CC(C)CN(Cc1cccnc1)C1CN(C(=O)Nc2ccccc2F)C1	i
Cc1cnc(C(=O)NC2C[C@H]3CC[C@@H](C2)N3C(=O)COc2ccc(Cl)cc2C)cn1 (stereo partly drawn)	i
CC1=C(C(=O)Nc2ccccc2)C(c2ccccc2Cl)n2ncc(C(=O)Nc3cccc(C)c3)c2N1 (stereo not drawn)	3.2µM*
O=C(Cn1c(=O)oc2ccccc21)N1CCc2nn(CC3CC3)c(=O)n2CC1	47%
C#CCN(C)C(=O)C[C@@H]1c2nc(NC(=O)COC)sc2C[C@@H]2[C@](C)(CO)[C@H](O)CC[C@]21C	1%
COc1ccc(-c2nc3c(c(SCC(=O)Nc4cccc(O)c4)n2)Cc2c(CO)cnc(C)c2O3)cc1	5.6µM*
COc1ccccc1NC(=O)CSC1=Nc2ccccc2C2=NC(CCC(=O)NCCc3ccccc3)C(=O)N12 (stereo not drawn)	-22%
COc1ccc(CCNC(=O)c2ccc(Cn3c(=O)c4ccccc4n(Cc4ccc(C)cc4)c3=O)cc2)cc1OC	21%
Oc1ccccc1-c1cc(C2=CCOCC2)c2cncn2c1	1.3µM*
COc1ccccc1Nc1sc(C(=O)c2ccc(C)cc2C)c(N)c1S(=O)(=O)c1ccccc1	-15%
Cc1ccc(C)c(NC(=O)CSc2nc(-c3ccccc3Cl)nc3c2Cc2c(CO)cnc(C)c2O3)c1	9%
CCCCN(CC)CCNC(=O)C1CCCN(S(=O)(=O)c2cccc3nsnc23)C1 (stereo not drawn)	i
